# Data from ChEMBL document CHEMBL4513216, “Probing the Open Global Health Chemical Diversity Library for Multistage-Active Starting Points for Next-Generation Antimalarials” (ACS Infect Dis, 2020).
# The campaign covered roughly 65,000 compounds. About 2,100 (3.2%) showed an effect of 50% or more. The median lay at about -52%. The entries come from a sample that favours strong results as a whole.
# Test system: Plasmodium falciparum
# Test: Screen against P. falciparum Asexual Blood Stage (ABS), at 5uM
# Type: functional, Dd2
# Details: tested at 5 uM
row,Compound,INHIBITION [%]
1,O=C(CN(C1=NCCCCC1)c1ccc(Cl)cc1)c1ccccc1,75.5
2,Fc1cccc(CN2CCC3(CCN3c3ncccn3)C2)c1 (stereo not given),27.1
3,O=C1CC2(CCNCC2)C(=O)N1c1cccc(F)c1,-155
4,CN(C)CCN1CCN(Cc2cccs2)Cc2cccnc21,77.1
5,O=C(c1csc(-c2ncccn2)n1)N1CCN2CCCCC2C1 (stereo not given),-32.7
6,N[C@@H]1CCC[C@@H](Oc2ccc(F)cc2Oc2ccccc2)[C@@H]1O,77.4
7,COCCN1CC[C@]2(CN(Cc3cccnc3)C[C@H]2C)C1=O,25.1
8,O=C1N(Cc2ccc(Cl)cc2)CCC12CCCNC2 (stereo not given),85.4
9,COc1cccc(CC(C)NC(=O)NCCNC(C)=O)c1 (stereo not given),-47.5
10,Cc1nc(CN2CCC23CCN(C(=O)c2ccncc2)CC3)cs1,2.76
11,CN1CCC(N2CCOC3(CCCC3)C2)C1=O (stereo not given),-26.7
12,Fc1ccccc1CC1CCN(Cc2ccccn2)CC1,70.4
13,CCN(CC)Cc1ccccc1NC(=O)N(C)Cc1ccccc1O,85
14,Cc1cccc(OC(C)C(=O)NCC2(N(C)C)CCCC2)c1 (stereo not given),81.4
15,O=C(c1cc(-n2cnnn2)ccc1Cl)N1CCC2(CC1)OCCO2,-29.7
16,O=C1N(CCc2ccccc2)CCCC1(O)CNCc1ccc(F)cc1 (stereo not given),78.1
17,CC(=O)N1CCN(Cc2ccncc2)CC2(CC(=O)N(C)C2)C1 (stereo not given),-18.8
18,Fc1ccc2[nH]c3c(c2c1)CCN1C(c2ccncc2)N2CCC31CC2 (stereo not given),89.6
19,Cc1cccnc1CN1CC[C@H](Oc2cccc(F)c2)[C@@](C)(O)C1,75
20,Cc1n[nH]c2c1C(c1cnn(C)c1)SCC(=O)N2 (stereo not given),-51.7
21,CN(Cc1nccs1)c1nc(-c2ccccn2)nc2c1CCNCC2,83.7
22,COc1cc(C(=O)NCC2(N(C)C)CCN(C)CC2)c2ccccc2n1,73.6
23,COc1ccc2ncn(Cc3ncc[nH]3)c(=O)c2c1,-84.2
24,Cc1ccc(C(=O)N2C[C@@H]3OCCN(C)[C@@H]3C2)cn1,-12.2
25,c1ccc(Oc2nccc3occc23)c(CN2CCCCC2)c1,72.9
26,C[C@@H]1CN2C[C@H](O)CC2CN1Cc1ccncc1 (stereo not given in full),-64.4
27,Cc1cccc(CN2C[C@H]3CCC[C@@]3(COCc3csc(C)n3)C2)n1,82

row,Compound,INHIBITION [%]
1,Cc1cc(S(=O)(=O)N2C[C@H](C3CC3)[C@@H](N)C2)c(C)s1,86.1
2,CC(C)(C)c1cn(C[C@H]2CC3CCN2C[C@@H]3C(=O)N2CCOCC2)nn1 (stereo not given in full),-111
3,Cc1cccc(CNC(CN2CCN(C)CC2)c2ccccc2)c1 (stereo not given),83.5
4,Cc1cc(C)c(CNc2ncnc3ccsc23)c(=O)[nH]1,-52
5,CCNC(=O)[C@H]1CN(Cc2ccccc2)C[C@@H]1C(=O)c1ccccc1,-76.3
6,O=C1[C@H]2CN(C3CCOCC3)C[C@H]2CN1Cc1ccncc1,-33.5
7,CCc1ncc(CN2C[C@@H]3CC[C@H]2CN(C(=O)C2CCC2)C3)cn1,-85.5
8,O=C(Cc1ccc(O)c(Cl)c1)N1CCN(CC2CC2)[C@@H]2CS(=O)(=O)C[C@@H]21,-53.2
9,COCCN1CCC12CCN(C(=O)c1ccc(C)nc1)C2 (stereo not given),-172
10,O=C(C1CCCCC1)N1CCO[C@@H]2CNC[C@@H]21,-65.1
11,COCCN1CCOCC2(C1)CN(C(=O)c1conc1C)CCO2 (stereo not given),-10.5
12,CN1CC=C(c2noc(CCC(=O)N3CCOCC3)n2)CC1,-132
13,CC(NCC1CCN(CCO)CC1)c1ccc(C(F)(F)F)cc1 (stereo not given),89.1
14,CN(Cc1cc2cc(F)ccc2[nH]1)c1cc(C2CCCNC2)ncn1 (stereo not given),84.2
15,c1ccc(CN2C[C@H]3CCC[C@@]3(COCC3CCOCC3)C2)nc1,-45.1
16,O=C(C[C@@H]1COC[C@H]2CN(Cc3cccnc3)C[C@@H]12)N1CCCC1,-133
17,Cc1ccccc1C1(CN)CCCCC1,91
18,COc1cc(N2CC[C@@H]3OCCN(C)[C@H]3CC2)ncn1,-67.4
19,CC(C)n1ccc2c(C(=O)NC3CN4CCC3CC4)cccc21 (stereo not given),-67.1
20,Cc1noc(C)c1CN1CC[C@@H]2O[C@@H](COCC(C)C)CC[C@@H]21,-49.5
21,CC(Cc1ccc(Cl)cc1)N(C)C(=O)NCCS(C)(=O)=O (stereo not given),-65.7
22,Cc1ccnc(CC(C)N(C)Cc2ccc3c(c2)CCO3)c1 (stereo not given),-33.2
23,CC(C)N(C)Cc1cncc2c1CCN(CC(=O)N(C)C)C2,-31.3
24,Cc1ccc(-c2ccnc3cc(CC(=O)N4CCN(C)CC4)nn23)cc1,-116
25,COCCN1CCN(Cc2ccoc2)Cc2cccnc21,21
26,CCOc1ccc(-c2cc(CCN)ccc2OC)cc1,-58
27,Cc1cn2c(n1)C(CNCC1=Cc3ccccc3OC1)CCC2 (stereo not given),79

row,Compound,INHIBITION [%]
1,c1ccc(CN2C[C@H]3CCC[C@@]3(COCC3CC3)C2)nc1,-64.4
2,O=C1Nc2ccccc2CC12CCCN2Cc1ccccn1 (stereo not given),-60.5
3,CNc1cc(C2CCCNC2)nc(C)n1 (stereo not given),-80.8
4,CN(C)c1nc2c(c(N(C)Cc3n[nH]c4c3CCCC4)n1)CCNCC2,84.4
5,Cc1cccc(CN2CC[C@@H]3[C@@H]2CCN3C(=O)Cc2ccsc2)n1,-115
6,Nc1nc(N)c2c(n1)OC1(CCN(Cc3nccs3)C1)C2 (stereo not given),-96
7,CN1CCCC1CCn1ccnc1-c1nc2ccccc2[nH]1 (stereo not given),72.2
8,c1ccc2sc(N3CCCN(c4ncnc5c4CCNC5)CC3)nc2c1,85.2
9,Cc1ccc(N2C[C@@H]3OCCN(CC4CC4)[C@@H]3C2)nn1,-167
10,Cc1ccc(CN2CC[C@@H]3[C@H]2CCC(=O)N3Cc2ccncc2)s1,-6.15
11,O=C(NCc1cccnc1)Nc1cc(C(F)(F)F)c[nH]c1=O,79
12,CN1CCC(N(Cc2ccco2)S(=O)(=O)c2ccc(Br)cc2Cl)CC1,74.7
13,CN(C)C[C@H]1C[C@@H]2CN(Cc3ccco3)C[C@@H]2O1,38.9
14,CC(=O)c1cc(C(=O)N2CC[C@H]3CC[C@@H](C2)N3C)c(=O)[nH]c1C,-102
15,COc1ccnc(CN2CCCC(CCc3ccccc3)C2)c1OC (stereo not given),90.1
16,O=C(c1ccccc1F)N1CC2(CCNCC2)c2cc(Cl)ccc21,77
17,CC(C)NC(=O)[C@@H]1CC[C@@H]2[C@@H](CCN2Cc2cn(C)c3ccccc23)O1,77.6
18,Cc1ccc2c(c1)C1(CCNCC1)CC2NC1CC1 (stereo not given),74.6
19,COc1ccccc1OCCN(C)c1cc(C)nc(N)n1,70.2
20,CC(C)CN1C[C@@H]2C[C@H](C(=O)NCc3cccnc3)[C@H](C1)O2,-83.7
21,CC(Cn1cccn1)NCC(=O)N(C)Cc1ccsc1 (stereo not given),-27.7
22,COc1cccc(CNC(C)C)c1OCc1ccc(C)cc1,73.7
23,Cc1cc(Oc2ccc(NC(=O)C3CC3)cc2)cc(C2CCNCC2)n1,87.8
24,CC(Cc1c(F)cccc1F)NC(=O)CSCC(N)=O (stereo not given),-46.4
25,CN1CCn2c(-c3cccc(F)c3)cnc2C12CCN(CC1CC1)CC2,76.5
26,O=S1(=O)CCC(n2cc(C3=CCN(CCN4CCCCC4)CC3)cn2)C1 (stereo not given),12.6
27,Cc1cc(CN2C[C@@H]3CCCO[C@@H]3[C@H](N(C)C(C)C)C2)no1,-18.2

row,Compound,INHIBITION [%]
1,Cc1[nH]c2c(F)cccc2c1CC(=O)N1CCN(C2CCSCC2)CC1,-8.93
2,Cc1n[nH]c2c1C(c1ccc(O)c(Cl)c1)SCC(=O)N2 (stereo not given),-65.6
3,Cc1ccc(CCN[C@@H]2c3ccccc3C3(CCNCC3)[C@H]2O)s1,87.1
4,CN(C)CCN1CCO[C@H]2CN(Cc3ccccn3)C[C@H]21,11.1
5,CC(C)CCN1C[C@@H]2OCCN(c3ncc(F)cn3)[C@@H]2C1,-2.26
6,CC(C)N1CCC(NCc2cccnc2N(C)Cc2ccccc2)CC1,84.1
7,O=C(COc1ccccc1)N1C[C@@H](O)[C@H](N2CCCC2)C1,-15.5
8,Cc1ccc(C(=O)N2C[C@@H]3OCCN(CC4CCCC4)[C@@H]3C2)cn1,-30
9,CN(C)Cc1cncc2c1CCN(Cc1cnn(C)c1)C2,-86.8
10,Cn1cc(N2CC[C@@H]3CN(Cc4ccncc4)C[C@H]3C2=O)cn1,-102
11,CN1CC=C(c2noc(CCC(=O)N3CCc4ccccc4C3)n2)CC1,-27.1
12,Cc1cccc2[nH]c(-c3cn(C4CCNCC4)nn3)nc12,73.5
13,CN(CCOCC1CC1)C(=O)Nc1ccc(C#N)c(Cl)c1,-115
14,C[C@@H]1CN(C2CCOCC2)C[C@]12CCN(c1cccnc1)C2=O,-104
15,N#Cc1ccc(S(=O)(=O)NCCn2ccnc2)cc1Cl,-39.2
16,O=C(C1CCC1)N1CCO[C@@H]2CNC[C@@H]21,-39.2
17,O=C(C1CCC1)N1C[C@H]2CNC[C@H]2C1,-30.2
18,CC(C)Nc1ccnc(N2Cc3cnc(C(C)(C)C)nc3C2)n1,50.1
19,CS(=O)(=O)N1CCC(Nc2ccc(C#N)c(C(F)(F)F)c2)CC1,-14.2
20,O=C(Nc1cccnc1)[C@@H]1COC[C@H]2CN(C3CCCC3)C[C@H]21,-20.2
21,O=C(NCCc1ccccn1)[C@@]12CCO[C@@H]1CCN(CC1CC1)C2,30.8
22,CC(C)(C)n1cc(C2=CCN(CCNC(=O)c3ccccc3)CC2)cn1,19.4
23,CC(NC1CCCC1)c1ccccc1-n1cccn1 (stereo not given),81
24,CCCn1ccnc1CN1CCCC1c1ccccn1 (stereo not given),86.8
